# Source: PubChem BioAssay (EPA / NIEHS)
# Several values for one entry are separate records, joined by “and”; a condition that tells them apart may be missing. Equal values may be shown once. Activity calls are given as the source filed them. The calls were made as follows: active = hit-call score of the fitted dose curve at least 0.9, where 1 is the maximum; inactive = score below 0.9.
# Assay: BSK_3C_SRB: Viability Assessment in the BioMAP Diversity Plus: 3C Assay (AID 2283023);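 also: fitted both ways against DMSO so a hit may be signal rise or drop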
# Settings: primary human endothelial cells (HUVEC)
# Protocol: BSK_3C is a cell-based, multiplexed-readout assay that uses umbilical vein endothelium, a human vascular primary cell, with measurements taken at 24 hours after chemical dosing in a 96-well plate.BSK_3C_SRB is an assay component measured in the BSK_3C assay. It measures 0.1% sulforhodamine related to cell death using Sulforhodamine staining technology.Data from the assay component BSK_3C_SRB was analyzed into 1 assay endpoint. This assay endpoint, BSK_3C_SRB, was analyzed with bidirectional fitting relative to DMSO as the negative control and baseline of activity. Using a type of viability reporter, gain or loss-of-signal activity can be used to understand changes in the signaling. Furthermore, this assay endpoint can be referred to as a primary readout, because this assay has produced multiple assay endpoints where this one serves a signaling function. To generalize the intended target to other relatable targets, this assay endpoint is annotated to the cell morphology intended target family, where the subfamily is cell conformation.
# The levels of cell surface (or secreted, indicated by the prefix "s") biomarker endpoints were measured by ELISA. Overt cytotoxicity to cells in confluent adherent cultures (all systems other than the BT system) was assessed by measuring total protein levels using sulforhodamine B (SRB) staining in parallel cultures at the time of biomarker measurements, indicated as SRB endpoints. For proliferation assays for adherent cell types, individual cell types are cultured at sub-confluence and relative cell numbers quantified by SRB staining at time points optimized for each system (48 h: 3C and CASM3C systems; 72 h: BT and HDF3CGF systems; 96 h: SAg system). SRB was performed by staining cells with 0.1% SRB after fixation with 10% TCA and reading wells at 560 nm.Viability and proliferation of PBMC (T cells) was quantified by Alamar Blue reduction for the SAg and BT systems. For PBMC viability (referred to as PBMC Cytotoxicity within the assay endpoint names), cells were plated (75,000/well in a 96-well plate) and then chemical samples added for 1 h before addition of activators, SEB and TSST-1 (20 ng/mL final concentration each). Cells were incubated for 90 h. Then, Alamar Blue (20 uL/well) (Invitrogen, Cat DAL1100) was added for 6 h, and the plates were read with a fluorescence microplate reader at 546/580 nm (excitation/emission). For PBMC proliferation, cells were plated and activated as above but incubated for only 16 h prior to addition of Alamar Blue. Plates were read after 6 h.
SMILES,outcome,AC50
O=C1OC[C@H](Cc2cccc(O)c2)[C@H]1Cc1cccc(O)c1,inactive,
c1ccc(Oc2ccccc2)cc1,,30 µM (active)
CN(C)C(=O)Nc1ccc(Oc2ccc(Cl)cc2)cc1,inactive,
CN(c1nccc(=O)[nH]1)C1CCN(c2nc3ccccc3n2Cc2ccc(F)cc2)CC1,inactive,
CSCCC=O,inactive,
CC(C)(C)CC(C)(C)c1ccc(OCCOCC[N+](C)(C)Cc2ccccc2)cc1,,4.62 µM (active)
C=C(C)[C@H]1CC=C(C)C(=O)C1,inactive,
c1ccc2cc(Nc3ccc(Nc4ccc5ccccc5c4)cc3)ccc2c1,inactive,
IC(I)I,inactive,
C=CC(C)(O)CCC=C(C)C (stereo not given),inactive,
CC(C=O)Cc1ccc(C(C)(C)C)cc1 (stereo not given),,31.2 µM (active)
C=C(C)C(=O)OCCOCCOCCOCCOC(=O)C(=C)C,inactive,
CCCCOC(=O)CCCCCCCC(=O)OCCCC,inactive,
CCCCCCC(CO)CCCC (stereo not given),inactive,
C=C(C)C(=O)OCCOCCOCCOC(=O)C(=C)C,inactive,
O=C(Nc1ccc2c(O)c(N=Nc3ccc(N=Nc4ccc(S(=O)(=O)O)cc4)cc3)c(S(=O)(=O)O)cc2c1)c1ccccc1,inactive,
Oc1c(Cl)cc(Cl)c(Cl)c1Cc1c(O)c(Cl)cc(Cl)c1Cl,,5.1 µM (active)
CC1(C)CCC[C@]2(C)[C@H]3CCO[C@]3(C)CC[C@@H]12,,34.9 µM (active) and 39.2 µM (active)
CC(=O)c1c(C)c([N+](=O)[O-])c(C(C)(C)C)c([N+](=O)[O-])c1C,inactive,
CC(C)(N=C=O)c1cccc(C(C)(C)N=C=O)c1,inactive,

SMILES,outcome,AC50
COc1cc(Cl)c(OC)cc1N,inactive,
CS(=O)(=O)OCCCCOS(C)(=O)=O,inactive,
O=CN1CCOCC1,inactive,
COc1ccc(CCN2CCC(Nc3nc4ccccc4n3Cc3ccc(F)cc3)CC2)cc1,,2.41 µM (active)
CC(CN=Cc1ccccc1O)N=Cc1ccccc1O (stereo not given),inactive,
Cc1cc(CCC(=O)OCCOCCOCCOC(=O)CCc2cc(C)c(O)c(C(C)(C)C)c2)cc(C(C)(C)C)c1O,,28.1 µM (active)
CN(C)C(=S)SC(=S)N(C)C,,19.9 µM (active)
CCOC(=O)C(C#N)=C(c1ccccc1)c1ccccc1,,25.6 µM (active) and 20 µM (active)
CCCCCCCCCCCCCCCC(=O)OC/C=C(C)/C=C/C=C(C)/C=C/C1=C(C)CCCC1(C)C,,29.5 µM (active)
CC(=O)Nc1ccc(C(=O)CCl)cc1,,9.52 µM (active)
Clc1cc(Cl)c(-c2c(Cl)c(Cl)cc(Cl)c2Cl)cc1Cl,,15.8 µM (active)
CCN(CC)C(=O)N(CC)CC,inactive,
CS(=O)(=O)c1ccc(C2=C(c3ccccc3)C(=O)OC2)cc1,inactive,
c1ccc(CCc2ccccc2)cc1,,30.5 µM (active)
CC1(C)C2=CCCC(C)(C)[C@]23CC[C@H]1C3,,30.4 µM (active)
C[C@@H]1CCN(C(=O)[C@H](CCCN=C(N)N)NS(=O)(=O)c2cccc3c2NC[C@H](C)C3)[C@@H](C(=O)O)C1,inactive,
C1=CC2C3C=CC(C3)C2C1 (stereo not given),inactive,
C=C(C)C(=O)OCC(CC)(COC(=O)C(=C)C)COC(=O)C(=C)C,inactive,
COc1ccc(OC)c(N=Nc2c(O)ccc3ccccc23)c1,inactive,
CCCCN(CCCC)C(=O)N(CCCC)CCCC,,7.99 µM (active)
